# Sampled rows, rich in hits. Any-hit rate of the full collection: about 15%.
# RORg inh: inhibitors of mouse ROR gamma transcriptional activity; Drosophila S2 Gal4-RORgamma UAS-luciferase reporter, 20 h; Potency, µM (highest dose often 53.6 µM), without a hit: top-dose activity change, negative = inhibition, usual class: inhibitors; actives 5.4% (n = 310,000); AID 2551; also: nearly all actives have a fitted effect of over 60% in size
# Target sequence (P51450 whole entry, looked up, the tested form may be a part): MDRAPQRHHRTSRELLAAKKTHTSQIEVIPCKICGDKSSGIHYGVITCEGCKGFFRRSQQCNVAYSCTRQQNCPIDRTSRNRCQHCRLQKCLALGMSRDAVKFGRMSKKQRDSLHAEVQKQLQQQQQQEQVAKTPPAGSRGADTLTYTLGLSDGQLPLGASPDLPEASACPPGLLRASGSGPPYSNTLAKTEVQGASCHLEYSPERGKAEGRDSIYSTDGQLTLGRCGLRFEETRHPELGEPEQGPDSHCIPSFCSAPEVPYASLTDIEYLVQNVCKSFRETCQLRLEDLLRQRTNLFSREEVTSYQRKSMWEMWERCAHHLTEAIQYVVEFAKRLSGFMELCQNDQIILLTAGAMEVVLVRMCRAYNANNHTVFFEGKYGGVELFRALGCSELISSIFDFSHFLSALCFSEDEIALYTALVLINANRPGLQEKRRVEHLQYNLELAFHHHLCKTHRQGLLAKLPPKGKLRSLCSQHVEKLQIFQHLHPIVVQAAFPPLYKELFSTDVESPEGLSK
#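 Luminescence from a UAS-regulated Photinus luciferase reporter in stably transfected Drosophila Schneider cells is measured; decreased signal marks ROR gamma inhibition. Fusion expression is induced by 700 uM copper sulfate for 20 hr.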
# ELG1 DNA repair: ELG1-dependent DNA repair inhibition; actives 2.3% (n = 330,000); Potency, µM (top dose mostly 46.1 µM), inactives show at the top dose activity change, negative = inhibition, actives largely listed as inhibitors; HEK293T ELG1-luciferase reporter, luminescence, 16 h; DNA damage induced by 5-fluorouridine; also: nearly all actives have a fitted effect of over 55% in size
#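 Cells (2,000 per well) received 5-fluorouridine plus test compound or DMSO and were incubated 16 hr at 37 °C, 5% CO2. Luciferase activity was read by luminescence 30 min after ONE-Glo addition; signal suppression marked inhibition of damage-induced ELG1 function.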
# DT40 TDP1 CPT: DT40-hTDP1 cell growth loss with CPT | actives 12% (n = 420,000) | Potency, µM (doses to about 46.2 µM), for the others: at the highest dose activity change, negative = growth inhibition, usual class: inhibitors | chicken DT40 Tdp1-/-;hTDP1 cells + 20 nM CPT, ATP luminescence, 48 h; also: nearly all actives have a fitted effect of over 55% in size
#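 Cell growth measured by CellTiter-Glo luminescence after a minimum 48 h, 37 C compound exposure with 20 nM CPT in Tdp1-knockout DT40 cells stably expressing hTDP1, seeded 400/well; qHTS titration format.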
# Gal4-VP16 FLuc: Gal4-VP16 reporter inhibition counter-screen. Drosophila S2 Gal4-VP16 UAS-luciferase, luminescence, 20 h. actives 3.5% (n = 310,000). AID 2546. Potency, µM (series often up to 53.6 µM), inactives show at the top dose activity, negative = inhibition, most hits filed as inhibitors;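 also: Gal4-VP16 expression switched on by copper sulfate through the metallothionein promoter; nearly all actives have a fitted effect of over 50% in size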
# TDP1 cell noCPT: qHTS for Inhibitors of human tyrosyl-DNA phosphodiesterase 1 (TDP1): qHTS in cells in absence of CPT | actives 15% (n = 420,000) | AID 686978, 2013 | DT40 Tdp1-/- hTDP1 cells, no CPT, ATP luminescence, 48 h | Potency, µM (series often up to 46.2 µM), inactives show at the top dose activity change, negative = growth inhibition, usual class: inhibitors; also: nearly all actives have a fitted effect of over 55% in size
#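 Stably hTDP1-transfected Tdp1-null chicken DT40 cells were treated with library compounds minus camptothecin and grown for at least 48 hr at 37 °C, after which cellular ATP was quantified by luminescence.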
# 12-LOX inh: blocks human arachidonate 12S-lipoxygenase; P18054; purified 12hLO, xylenol orange hydroperoxide absorbance; Potency, µM (series often up to 108 µM), without a hit: at the top dose activity change, negative = inhibition, usual class: inhibitors; actives 1.1% (n = 580,000); AID 1671190
#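 Purified human 12hLO at 150 nM in 25 mM Hepes, 0.01% Triton X-100, pH 7.0, preincubated 15 min at room temperature with compound. Reaction started with 40 uM arachidonic acid, 30 min at room temperature. Hydroperoxide measured by Fe-xylenol orange, 573/405 nm absorbance ratio.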
# The depositor's hits bear a star; ? = inconclusive; . = no result given; ! = repeats disagree; [ ] = dose if it differs, or a comment. Calls follow the shape of the dose curve; as a rule, active = well fitted curve in the direction sought with a large enough effect; inconclusive = small, poorly fitted or top-dose-only effect, or another doubt; inactive = no such curve, though single readings can be large; an effect the other way counts as inactive or inconclusive. % is scaled to controls: 0 for no effect and ±100 for the full control effect; potency is read from the fitted curve at half-maximal effect.
SMILES,RORg inh,ELG1 DNA repair,DT40 TDP1 CPT,Gal4-VP16 FLuc,TDP1 cell noCPT,12-LOX inh
C=CCON=C(C[C@H]1O[C@@H]2O[C@]3(C)CC[C@@H]4[C@H](C)CC[C@@H]([C@H]1C)[C@@]24OO3)[C@H]1O[C@@H]2O[C@]3(C)CC[C@H]4[C@H](C)CC[C@@H]([C@@H]1C)[C@@]24OO3,.,.,.,.,.,-30%[57.4 µM]
CCOC(=O)c1cccc(-[n+]2c(-c3ccccc3)cc(-c3ccccc3)cc2-c2ccccc2)c1,.,-26%,1.6µM*,.,1.6µM*,-20%
Cc1ccc(N2CCNCC2C)cc1 (stereo unspecified),.,.,?,.,?,-5%
O=C(/C=C/c1ccccc1)C1C(=O)c2ccccc2C1=O,?,?,3.7µM*,8.9µM*,4.6µM*,-23%
O=C(NCc1cccnc1)c1cn(Cc2ccccc2)c2ccccc12,.,.,.,.,.,19%
Cc1cccc(C)c1OCC(=O)Nc1ccc(Cl)cc1C(=O)c1ccccc1,.,.,8%,.,-11%,-3%
COc1cc2c(cc1OC)[C@@H]1C(=O)c3ccc(OC)c(CC=C(C)C)c3OC1CO2 (stereo partly specified),7.9µM*,.,2.9µM*,1.4µM*,1.6µM*,.
CC1CCN(CC(=O)Nc2ccc(C#N)c(Cl)c2)CC1,.,.,.,.,.,1%
COC(=O)C1=C(c2ccc(F)cc2F)C[C@@H]2CC[C@H]1N2C(=O)N1CCOCC1,.,14%,?,.,?,-2%
Cc1c(N=Nc2c(O)n(Cc3ccccc3)c(=O)[nH]c2=O)c(=O)n(-c2ccccc2)n1C,-39%,?,16µM*,4%,12µM*,3%
O=S(=O)(c1ccc2ccccc2c1)N1Cc2cc(Br)ccc2-n2nncc2C1,.,.,.,.,.,-1%
CC(C)N1CC=C(c2c[nH]c3ccccc23)CC1,?,?,7.3µM*,-21%,4.6µM*,19%
CC(=O)Nc1cc(-c2cccc(C(=O)N(C)C)c2)cn2c(-c3cccc(C(F)(F)F)c3)cnc12,.,.,18µM*,.,16µM*,-10%
COc1ccc2c(c1)[C@@]13CCCCC1[C@@H](C2)N(C)CC3 (stereo partly specified),1%,.,-125%,1%,16µM*,.
O=c1c2ccccc2nc(/C=C/c2ccccc2)n1-c1ccc(O)cc1,33%,?,?,-28%,23µM*,8%
O=C(N1CCC2(CC1)NCc1ccccc1-n1ccnc12)C1(c2ccccc2)CC1,.,.,.,.,.,5%
COCCN1CCC(N2CCN(C(=O)Cc3ccc(F)cc3)CC2)C1=O (stereo unspecified),.,.,.,.,.,-2%
CC[C@H](OC(C)=O)C(C[C@H](C)N(C)C)(c1ccccc1)c1ccccc1,.,-5%,?,.,23µM*,-4%
Cc1ccccc1OCCNc1ccc([N+](=O)[O-])c2cccnc12,.,.,.,.,.,16%
COc1ccc(-c2cnnn2-c2ccc(NC(=O)c3ccc(S(=O)(=O)N(C)C)cc3)cc2)cc1,.,.,21µM*,.,18µM*,4%
COc1ccc(Cn2c(=O)oc3ccc(C)cc32)cc1OC,18%,-27%,15µM*,?,18µM*,0%
CC(=O)OC1CC2(O)C3CCC4CC(O)CCC4(C)C3CCC2(C)C1C1=CC(=O)OC1 (stereo unspecified),.,.,?,.,8.2µM*,14%
CCc1cnc(N2CCC3(CC2)C(=O)Nc2cc(OC4CCCC4)c(OC)cc23)nc1,.,.,.,.,.,-9%[176 µM]
COc1cccc(N2CCN(C(=O)C3CCN(S(=O)(=O)c4ccc5c(c4)oc(=O)n5C)CC3)CC2)c1,10%,5%,16µM*,-2%,18µM*,6%
Cc1cccc(CCNCc2cc3cc(C)cc(C)c3[nH]c2=O)c1,-24%,-25%,?,-14%,-24%,0%
SMILES,RORg inh,ELG1 DNA repair,DT40 TDP1 CPT,Gal4-VP16 FLuc,TDP1 cell noCPT,12-LOX inh
O=C1NC[C@H](CCCCN2C[C@@H](Cc3ccccc3)N(CC3CCCCC3)C(=O)C2=O)N(CCC2CCCCC2)C1=O,.,.,18µM*,.,13µM*,?
O=C(c1ccc(C(F)(F)F)cc1)C1CCCN(C2CCSCC2)C1 (stereo unspecified),-1%,-14%,?,-4%,?,?
Cc1nc(-c2ccc(N(C)C)cc2)cc([C@H]2CN3CC[C@H]2C[C@@H]3CNC(=O)C(C)(C)C)n1,.,.,.,.,.,83%[176 µM]
C[C@@]12CC[C@@H]3c4ccc(O)cc4C[C@H](CCCCCCCCCS(=O)CCCC(F)(F)C(F)(F)F)[C@H]3[C@@H]1CC[C@@H]2O (stereo partly specified),19%,.,-58%,-10%,12µM*,0%
CC(C)NS(=O)(=O)c1ccc(OCC(=O)N2CCN(Cc3ccccc3)CC2)c(Cl)c1,?,-10%,-82%,20µM*,?,0%
CC(=O)O[C@@]12CO[C@H]1C[C@H](O)[C@@]1(C)C(=O)[C@H](O)C3=C(C)[C@@H](O)C[C@@](O)([C@@H](OC(=O)c4ccccc4)[C@@H]21)C3(C)C,.,.,.,.,.,-5%[57.4 µM]
Cc1cc(C(=O)CS(=O)(=O)c2ccccc2)cc(C)c1OC(=O)N(C)C,?,?,?,0%,18µM*,-1%
CCCCOc1ccc(C(=O)NCCc2csc(-c3ccc(OC)cc3)n2)cc1,.,.,4.6µM*,.,4.1µM*,-30%
COc1cccc(NC(=O)CSC2=Nc3ccccc3C3=NC(CCC(=O)NCCc4ccccc4)C(=O)N23)c1 (stereo unspecified),.,.,21µM*,.,21µM*,2%
COC(=O)C1=C(c2ccc(F)cc2F)C[C@@H]2CC[C@H]1N2C(=O)NCc1ccc(F)cc1,.,9%,?,.,?,?
CC[C@@]1(O)C(=O)OCc2c1cc1n(c2=O)-c2cc3ccccc3nc2C1,0.13µM*,.,.,?,.,.
CNC(C)c1cccc(Cl)c1 (stereo unspecified),.,.,.,.,.,-8%[12.5 µM]
Nc1ccc(CCN2CCN(c3cccc(C(F)(F)F)c3)CC2)cc1,.,.,?,.,23µM*,-11%
O=C(NC[C@H]1C[C@@H]2CCN1C[C@@H]2CN1CCN(c2ccc(F)cc2)CC1)c1ccccc1,.,.,.,.,.,45%
C=C[C@H]1CN2CC[C@H]1C[C@@H]2CNS(=O)(=O)c1ccc(C)cc1,.,.,.,.,.,-1%[176 µM]
COC(=O)NC(=S)Nc1ccccc1NC(=S)NC(=O)OC,?,.,21µM*!,0%,?,28%
CSCC(=O)N1C[C@@H]2C[C@H](C1)c1c(-c3ccc(NC(C)=O)cc3)ccc(=O)n1C2,.,.,.,.,.,-7%[176 µM]
CN1CCN(C(=O)Cc2c[nH]c3ncc(-c4ccnn4C)cc23)CC1,.,.,.,.,.,5%[176 µM]
CCC(c1nnnn1-c1ccc2c(c1)OCCO2)N1CCC(n2c(=O)[nH]c3ccccc32)CC1 (stereo unspecified),.,.,10µM*,.,9.2µM*,?
C=CCN1C(=O)NC(=O)/C(=C/c2cccn2C)C1=O,-29%,?,?,-4%,?,?
CC(C)C(NC(=O)C(C(C)C)N(C)C)C(=O)N(C)C(C(=O)N1CCCC1C(=O)N1CCCC1C(=O)NCc1ccccc1)C(C)C (stereo unspecified),.,.,0.033µM*,.,0.052µM*,?
CN1C(=O)N(C)C(=O)C(CCc2ccncc2)(Cc2ccc3c(c2)OCO3)C1=O,-30%,-4%,?,-13%,16µM*,2%
CC(C)NC(=O)NC[C@H]1C[C@@H]2CCN1C[C@@H]2CN1CCSCC1,.,.,.,.,.,74%[176 µM]

# Bioassay records (PubChem)
